What was measured:
Experiment in all cases: DAPPL (digital affinity profiling via proximity ligation, sequencing); 10 mM Tris-HCl pH 7.5, 50 mM NaCl, 1 mM DTT, 4% glycerol, room temperature, 30 min; GST-TFs on glutathione beads, 16-mer random dsDNA library, 0.1% formaldehyde crosslink after washing; high values mean tight binding
Settings in all cases: protein: recombinant; tags: N-terminal GST; dsDNA, one strand shown
ERF = molecular target: T1, ERF (Homo sapiens, UniProt P50548 1-548)
T1 sequence: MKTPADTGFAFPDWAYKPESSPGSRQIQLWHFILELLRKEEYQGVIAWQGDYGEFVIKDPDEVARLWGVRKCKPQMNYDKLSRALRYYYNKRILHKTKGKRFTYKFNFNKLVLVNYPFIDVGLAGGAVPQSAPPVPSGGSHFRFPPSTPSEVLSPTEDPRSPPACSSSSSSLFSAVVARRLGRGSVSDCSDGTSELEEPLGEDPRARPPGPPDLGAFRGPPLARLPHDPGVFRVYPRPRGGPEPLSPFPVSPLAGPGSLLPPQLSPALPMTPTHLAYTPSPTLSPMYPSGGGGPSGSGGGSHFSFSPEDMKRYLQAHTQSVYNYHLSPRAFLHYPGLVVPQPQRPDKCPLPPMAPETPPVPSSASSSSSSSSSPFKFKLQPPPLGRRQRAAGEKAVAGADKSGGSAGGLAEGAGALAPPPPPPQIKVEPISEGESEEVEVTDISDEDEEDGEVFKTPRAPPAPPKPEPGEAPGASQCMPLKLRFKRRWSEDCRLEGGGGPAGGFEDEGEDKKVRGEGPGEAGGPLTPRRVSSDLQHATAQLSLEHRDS
Procedure, shortened: (§1)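 Human transcription factors fused to GST were expressed in yeast, captured on glutathione beads, given DNA barcodes and pooled with a GST-only negative control. Pools were incubated with 200 nmole of a 16-mer random double-stranded DNA library in Tris/NaCl/DTT/glycerol buffer at room temperature for 30 min. They were then washed, crosslinked with 0.1% formaldehyde, proximity-ligated (BsaI/T4 ligase, 1 h, 37 °C), PCR-amplified and sequenced on an Illumina NextSeq500. Binding signal is each 6-mer's read frequency for a factor divided by its frequency for the GST control.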

ETV3L = molecular target: T2, ETV3L (Homo sapiens, UniProt Q6ZN32 1-361)
T2 sequence: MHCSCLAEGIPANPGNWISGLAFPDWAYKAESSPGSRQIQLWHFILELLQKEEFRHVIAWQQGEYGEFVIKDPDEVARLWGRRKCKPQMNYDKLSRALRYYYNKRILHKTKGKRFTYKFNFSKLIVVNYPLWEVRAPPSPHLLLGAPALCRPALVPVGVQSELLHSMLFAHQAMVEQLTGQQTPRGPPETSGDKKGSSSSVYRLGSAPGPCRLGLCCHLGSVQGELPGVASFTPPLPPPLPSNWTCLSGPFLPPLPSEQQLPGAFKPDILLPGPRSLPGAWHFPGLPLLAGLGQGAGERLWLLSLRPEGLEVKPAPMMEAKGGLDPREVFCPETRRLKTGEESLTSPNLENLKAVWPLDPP
Procedure, shortened: as §1

ETS2 = molecular target: T3, ETS2 (Homo sapiens, UniProt P15036 1-469)
T3 sequence: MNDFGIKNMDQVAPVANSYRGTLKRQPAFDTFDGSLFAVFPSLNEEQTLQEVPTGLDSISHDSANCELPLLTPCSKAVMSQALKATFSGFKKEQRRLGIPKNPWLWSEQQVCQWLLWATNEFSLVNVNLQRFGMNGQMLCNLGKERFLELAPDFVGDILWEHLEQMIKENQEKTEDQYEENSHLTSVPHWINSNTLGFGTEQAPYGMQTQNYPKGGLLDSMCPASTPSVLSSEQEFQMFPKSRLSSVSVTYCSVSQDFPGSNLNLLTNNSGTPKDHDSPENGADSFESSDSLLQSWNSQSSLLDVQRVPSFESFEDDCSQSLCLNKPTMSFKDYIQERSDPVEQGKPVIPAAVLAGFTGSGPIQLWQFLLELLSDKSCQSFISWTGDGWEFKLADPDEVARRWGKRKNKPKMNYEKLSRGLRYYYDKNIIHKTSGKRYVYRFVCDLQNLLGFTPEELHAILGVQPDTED
Procedure, shortened: as §1

SPDEF = molecular target: T4, SPDEF (Homo sapiens, UniProt O95238 1-335)
T4 sequence: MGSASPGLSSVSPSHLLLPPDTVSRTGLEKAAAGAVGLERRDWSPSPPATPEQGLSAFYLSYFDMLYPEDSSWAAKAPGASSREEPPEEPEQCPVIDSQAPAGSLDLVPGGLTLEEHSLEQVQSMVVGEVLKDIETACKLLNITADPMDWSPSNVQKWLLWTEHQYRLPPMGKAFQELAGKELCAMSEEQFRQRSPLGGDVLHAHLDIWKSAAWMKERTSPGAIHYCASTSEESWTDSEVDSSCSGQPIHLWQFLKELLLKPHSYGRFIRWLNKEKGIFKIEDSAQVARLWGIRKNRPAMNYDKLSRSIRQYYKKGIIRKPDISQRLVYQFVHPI
Procedure, shortened: as §1

ETV7 = molecular target: T5, ETV7 (Homo sapiens, UniProt Q9Y603 1-341)
T5 sequence: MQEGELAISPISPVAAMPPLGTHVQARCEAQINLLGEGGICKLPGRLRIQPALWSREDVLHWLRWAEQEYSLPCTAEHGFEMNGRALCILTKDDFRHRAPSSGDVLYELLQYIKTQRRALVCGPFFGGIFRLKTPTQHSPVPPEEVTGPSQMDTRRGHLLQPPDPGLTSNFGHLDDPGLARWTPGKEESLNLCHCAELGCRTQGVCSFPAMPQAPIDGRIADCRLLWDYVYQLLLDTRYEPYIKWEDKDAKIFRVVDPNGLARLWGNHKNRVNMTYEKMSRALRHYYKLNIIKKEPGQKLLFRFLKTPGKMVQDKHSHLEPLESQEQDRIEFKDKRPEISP
Procedure, shortened: as §1

ELF5 = molecular target: T6, ELF5 (Homo sapiens, UniProt Q9UKW6-2 1-255)
T6 sequence: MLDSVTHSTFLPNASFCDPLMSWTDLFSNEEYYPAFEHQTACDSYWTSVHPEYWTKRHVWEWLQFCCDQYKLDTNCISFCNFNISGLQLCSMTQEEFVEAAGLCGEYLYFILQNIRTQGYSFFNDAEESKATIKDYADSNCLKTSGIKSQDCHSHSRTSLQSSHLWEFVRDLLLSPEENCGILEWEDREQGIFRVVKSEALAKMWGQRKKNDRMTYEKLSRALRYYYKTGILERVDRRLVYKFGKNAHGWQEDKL
Procedure, shortened: as §1

ETV3 = molecular target: T7, ETV3 (Homo sapiens, UniProt P41162-2 1-143)
T7 sequence: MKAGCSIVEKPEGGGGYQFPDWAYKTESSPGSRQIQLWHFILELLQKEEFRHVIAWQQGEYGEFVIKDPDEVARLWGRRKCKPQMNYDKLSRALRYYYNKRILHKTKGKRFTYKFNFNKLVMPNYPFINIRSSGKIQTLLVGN
Procedure, shortened: as §1

ETV6 = ETV6 (Homo sapiens, UniProt P41212 1-452)
Procedure, shortened: as §1

Chain of ETV6 (P41212 whole entry): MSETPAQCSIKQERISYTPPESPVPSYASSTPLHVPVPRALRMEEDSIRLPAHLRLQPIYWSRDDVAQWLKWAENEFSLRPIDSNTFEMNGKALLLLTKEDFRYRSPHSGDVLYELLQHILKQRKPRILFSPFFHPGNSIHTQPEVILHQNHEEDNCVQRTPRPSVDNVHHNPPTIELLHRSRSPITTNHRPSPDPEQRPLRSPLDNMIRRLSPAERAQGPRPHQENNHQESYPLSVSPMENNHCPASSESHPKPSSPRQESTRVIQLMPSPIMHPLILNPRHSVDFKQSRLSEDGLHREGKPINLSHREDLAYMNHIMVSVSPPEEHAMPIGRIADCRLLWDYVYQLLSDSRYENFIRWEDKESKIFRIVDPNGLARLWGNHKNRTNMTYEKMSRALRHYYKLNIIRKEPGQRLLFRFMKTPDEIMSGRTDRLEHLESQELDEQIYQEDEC

**Q.** What does the source list for TTATGC?
**A.** binding signal (ERF): 1.16 fold enrichment (6-mer frequency, TF over GST control); binding signal (ETV3L): 1.33 fold enrichment (6-mer frequency, TF over GST control); binding signal (ETS2): 1.28 fold enrichment (6-mer frequency, TF over GST control); binding signal (SPDEF): 1.37 fold enrichment (6-mer frequency, TF over GST control); binding signal (ETV7): 1.44 fold enrichment (6-mer frequency, TF over GST control); binding signal (ELF5): 1.29 fold enrichment (6-mer frequency, TF over GST control); binding signal (ETV3): 1.34 fold enrichment (6-mer frequency, TF over GST control); binding signal (ETV6): 1.31 fold enrichment (6-mer frequency, TF over GST control)

**Q.** Which binding signal (ERF) does the source give for CTATAC here?
**A.** 1.21 fold enrichment (6-mer frequency, TF over GST control)

**Q.** What about the binding signal (ETV3L) of the same sequence?
**A.** 1.19 fold enrichment (6-mer frequency, TF over GST control)

**Q.** And the binding signal (ETS2)?
**A.** 1.28 fold enrichment (6-mer frequency, TF over GST control)

**Q.** What about the binding signal (SPDEF) of the same sequence?
**A.** 1.39 fold enrichment (6-mer frequency, TF over GST control)

**Q.** And the binding signal (ETV7)?
**A.** 1.19 fold enrichment (6-mer frequency, TF over GST control)

**Q.** And the binding signal (ELF5)?
**A.** 1.26 fold enrichment (6-mer frequency, TF over GST control)

**Q.** And the binding signal (ETV3)?
**A.** 1.24 fold enrichment (6-mer frequency, TF over GST control)

**Q.** And the binding signal (ETV6)?
**A.** 1.28 fold enrichment (6-mer frequency, TF over GST control)

**Q.** CTCTAT was tested. Which binding signal (ERF) did it give?
**A.** 1.22 fold enrichment (6-mer frequency, TF over GST control)

**Q.** What about the binding signal (ETV3L) of the same sequence?
**A.** 1.14 fold enrichment (6-mer frequency, TF over GST control)

**Q.** What about the binding signal (ETS2) of the same sequence?
**A.** 1.16 fold enrichment (6-mer frequency, TF over GST control)

**Q.** What about the binding signal (SPDEF) of the same sequence?
**A.** 1.16 fold enrichment (6-mer frequency, TF over GST control)

**Q.** And the binding signal (ETV7)?
**A.** 1.18 fold enrichment (6-mer frequency, TF over GST control)

**Q.** And the binding signal (ELF5)?
**A.** 1.14 fold enrichment (6-mer frequency, TF over GST control)

**Q.** And the binding signal (ETV3)?
**A.** 1.08 fold enrichment (6-mer frequency, TF over GST control)

**Q.** And the binding signal (ETV6)?
**A.** 1.06 fold enrichment (6-mer frequency, TF over GST control)

**Q.** What does the source list for CTAATT?
**A.** binding signal (ERF): 1.27 fold enrichment (6-mer frequency, TF over GST control); binding signal (ETV3L): 1.23 fold enrichment (6-mer frequency, TF over GST control); binding signal (ETS2): 1.37 fold enrichment (6-mer frequency, TF over GST control); binding signal (SPDEF): 1.17 fold enrichment (6-mer frequency, TF over GST control); binding signal (ETV7): 1.23 fold enrichment (6-mer frequency, TF over GST control); binding signal (ELF5): 1.22 fold enrichment (6-mer frequency, TF over GST control); binding signal (ETV3): 1.19 fold enrichment (6-mer frequency, TF over GST control); binding signal (ETV6): 1.33 fold enrichment (6-mer frequency, TF over GST control)

**Q.** How did the binding signal (ERF) turn out when CTCCTA was run?
**A.** 1.49 fold enrichment (6-mer frequency, TF over GST control)

**Q.** What about the binding signal (ETV3L) of the same sequence?
**A.** 1.36 fold enrichment (6-mer frequency, TF over GST control)

**Q.** What about the binding signal (ETS2) of the same sequence?
**A.** 1.32 fold enrichment (6-mer frequency, TF over GST control)

**Q.** And the binding signal (SPDEF)?
**A.** 1.34 fold enrichment (6-mer frequency, TF over GST control)

**Q.** And the binding signal (ETV7)?
**A.** 1.37 fold enrichment (6-mer frequency, TF over GST control)

**Q.** What about the binding signal (ELF5) of the same sequence?
**A.** 1.41 fold enrichment (6-mer frequency, TF over GST control)

**Q.** What about the binding signal (ETV3) of the same sequence?
**A.** 1.23 fold enrichment (6-mer frequency, TF over GST control)

**Q.** What about the binding signal (ETV6) of the same sequence?
**A.** 1.29 fold enrichment (6-mer frequency, TF over GST control)

**Q.** Which binding signal (ERF) does the source give for TATTGT here?
**A.** 1.44 fold enrichment (6-mer frequency, TF over GST control)

**Q.** And the binding signal (ETV3L)?
**A.** 1.32 fold enrichment (6-mer frequency, TF over GST control)

**Q.** What about the binding signal (ETS2) of the same sequence?
**A.** 1.37 fold enrichment (6-mer frequency, TF over GST control)

**Q.** What about the binding signal (SPDEF) of the same sequence?
**A.** 1.3 fold enrichment (6-mer frequency, TF over GST control)

**Q.** What about the binding signal (ETV7) of the same sequence?
**A.** 1.35 fold enrichment (6-mer frequency, TF over GST control)

**Q.** What about the binding signal (ELF5) of the same sequence?
**A.** 1.23 fold enrichment (6-mer frequency, TF over GST control)

**Q.** What about the binding signal (ETV3) of the same sequence?
**A.** 1.34 fold enrichment (6-mer frequency, TF over GST control)

**Q.** What about the binding signal (ETV6) of the same sequence?
**A.** 1.33 fold enrichment (6-mer frequency, TF over GST control)

**Q.** With GTAAAC as the sequence, how does the binding signal (ERF) read?
**A.** 1.27 fold enrichment (6-mer frequency, TF over GST control)

**Q.** What about the binding signal (ETV3L) of the same sequence?
**A.** 1.18 fold enrichment (6-mer frequency, TF over GST control)

**Q.** What about the binding signal (ETS2) of the same sequence?
**A.** 1.28 fold enrichment (6-mer frequency, TF over GST control)

**Q.** And the binding signal (SPDEF)?
**A.** 1.17 fold enrichment (6-mer frequency, TF over GST control)

**Q.** And the binding signal (ETV7)?
**A.** 1.18 fold enrichment (6-mer frequency, TF over GST control)

**Q.** What about the binding signal (ELF5) of the same sequence?
**A.** 1.22 fold enrichment (6-mer frequency, TF over GST control)

**Q.** What about the binding signal (ETV3) of the same sequence?
**A.** 1.3 fold enrichment (6-mer frequency, TF over GST control)

**Q.** What about the binding signal (ETV6) of the same sequence?
**A.** 1.21 fold enrichment (6-mer frequency, TF over GST control)

**Q.** What does the source list for TCAATA?
**A.** binding signal (ERF): 1.24 fold enrichment (6-mer frequency, TF over GST control); binding signal (ETV3L): 1.24 fold enrichment (6-mer frequency, TF over GST control); binding signal (ETS2): 1.15 fold enrichment (6-mer frequency, TF over GST control); binding signal (SPDEF): 1.17 fold enrichment (6-mer frequency, TF over GST control); binding signal (ETV7): 1.26 fold enrichment (6-mer frequency, TF over GST control); binding signal (ELF5): 1.08 fold enrichment (6-mer frequency, TF over GST control); binding signal (ETV3): 1.23 fold enrichment (6-mer frequency, TF over GST control); binding signal (ETV6): 1.14 fold enrichment (6-mer frequency, TF over GST control)
